The results in this text go back to PubChem BioAssay AID2098 (Broad Institute, 2009).

Screen size: about 300,000 compounds; about 2,300 (0.77%) were called active.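 How the source made its calls: active means more than half of replicate wells show activity change below -50%, luminescence cut by over half; inconclusive means some wells, but at most half, below -50%; inactive means no replicate well below -50%.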 The sample as a whole holds a higher share of actives than the screen did.

The test can be described thus: HSF1 inhibitors in luciferase reporter cells, primary screen, cell-based, NIH3T3, luminescence (AID 2098).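 Further: luciferase reports HSF-1 transcriptional activity via heat shock element; 0% = median of DMSO wells and -100% = zero luminescence signal.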 The conditions noted are these: NIH3T3-HGL HSE-luciferase, MG132-induced, luminescence 8 h; hits give low values; screened at 7.5 µM (by protocol). For orientation: Reporter assays use an easily measured gene product as a stand-in for the process of interest.
As for `CC(=O)O[C@H]1CC[C@@]2(C)[C@@H](CC[C@@H]3[C@@H]2CC[C@]2(C)[C@@H](C(C)(C)O)C[C@@H]32)C1`, the activity change, negative = inhibition is -1.58% (inactive).

With `CC(C)(CCl)C(=O)Nc1ccc(Sc2ccc(F)cc2)cc1`, the activity change, negative = inhibition is 6.39% (inactive). With `Cc1ccc(NC(=O)CSc2nc(=O)n(CCN(C)C)c3c2CCCC3)c(C)c1` the figure was -5.63% (inactive); with `Cc1nc2ccc(C(=O)N(C)CC3CCCN(CCc4ccc(Cl)cc4)C3)cc2[nH]1` (stereo not drawn), -3.74% (inactive); with `Cc1cc(C(=O)COC(=O)CNC(=O)c2ccc(F)cc2)c(C)n1Cc1ccco1`, -53.9% (active). In the case of `CC(Oc1ccc(F)cc1)C(=O)Nc1ccccc1C(=O)NC1CC1` (stereo not drawn), the activity change, negative = inhibition was 5.48% (inactive). For the compound `O=C(Nc1ccnn1C1CCN(Cc2cccc(OCCO)c2)CC1)C1CCCC1`, the activity change, negative = inhibition is -3.05% (inactive). On to `COc1ccccc1C(=O)OCC(=O)NCCNC(=O)COC(=O)c1ccccc1OC`, for which the activity change, negative = inhibition is -54.9% (active).

Turning to `C/C(=N\Nc1nncc2ccccc12)c1ccc(Cl)c([N+](=O)[O-])c1`, the activity change, negative = inhibition is -54.9% (active). `O=C(NCc1ccccc1)c1onc(CSc2ccncc2)c1C(=O)NCc1ccccc1`: the activity change, negative = inhibition is -22.7% (inactive). With `C=CCNC(=O)C1CC2c3ccccc3C1c1ccccc12` (stereo not drawn), the activity change, negative = inhibition is -1.08% (inactive).

For the compound `S=c1[nH]c(-c2cccs2)cn1-c1ccccc1`, the activity change, negative = inhibition is 2.33% (inactive). For `CCOc1ccc(NC(=O)CN(C)C(=O)COc2cccc(CC)c2)cc1OCC` the value was 3.71% (inactive). For the compound `CC(C)Cn1c(N2CCN(C(=O)/C=C/c3ccccc3)CC2)nc2ccccc21`, the activity change, negative = inhibition is -65.4% (active). With `COc1cccc(NC(=O)CC2C(=O)NCCN2C(=S)Nc2ccc(F)cc2)c1` (stereo not drawn) the figure was 3.49% (inactive).

Take `COc1ccc(Nc2ncnc3sc(-c4ccccc4)cc23)c(OC)c1`: the activity change, negative = inhibition was -2.06% (inactive).

Consider `Cc1ccc(C)c(OCCC(=O)Nc2cccc(S(=O)(=O)N3CCCC3)c2)c1`, for which the activity change, negative = inhibition was 3.66% (inactive). As to `N#CC1=C(N)Oc2n[nH]c(CSc3ccccc3)c2C12C(=O)Nc1ccccc12` (stereo not drawn), the activity change, negative = inhibition was -57.8% (active). With `COc1ccc(CCNC(=S)N2CCN(S(=O)(=O)c3ccc(F)cc3)CC2)cc1` the figure was -3.63% (inactive); with `NS(=O)(=O)c1ccc(CNC(=O)c2cccc(Oc3ccccc3)c2)cc1`, -1.65% (inactive); with `CC(=O)c1ccc(S(=O)(=O)Nc2ccc(-c3ccc4nncn4n3)cc2)cc1`, 2.56% (inactive).

Regarding `COc1cccc(OC)c1C(=O)Nc1sc2c(c1C(N)=O)CCCC2`, the activity change, negative = inhibition was -3.68% (inactive).

With `Cc1ccc(-n2c(C)cc(C(=O)CN3C(=O)C(=O)N(C4CCCC4)C3=O)c2C)cc1`, the activity change, negative = inhibition is -6.89% (inactive). For `Cc1ccc(OCC(=O)c2cc(C)n(Cc3ccco3)c2C)c([N+](=O)[O-])n1` the value was -39.8% (inactive). With `Cc1cccc(-n2ncc(C#N)c2-n2cccc2)c1` the figure was 2.7% (inactive); with `COc1ccc(/C=N/NC(=O)CNC(=O)c2ccc(S(=O)(=O)N3CCCC3)cc2)c(OC)c1`, -4.96% (inactive).

As to `COc1ccc(C(=O)c2c3ccc([N+](=O)[O-])cc3[n+]([O-])n2CCCN)cc1`, the activity change, negative = inhibition was 13.3% (inactive). For `Cn1cccc1C(=O)NNC(=O)COc1ccc(Br)cc1` the value was -3.17% (inactive).
